Compound activity: PubChem BioAssay, National Center for Advancing Translational Sciences (NCATS)
HPGD block: HPGD (human) dehydrogenase inhibition. 150,000 tested, 4.3% active. Potency, µM, for the others: top-dose activity change, negative = inhibition, actives largely listed as inhibitors. purified HPGD, NADH fluorescence kinetic, PGE2 substrate; also: potency is read from the fitted curve at half-maximal effect
Target sequence (P15428 whole entry, looked up): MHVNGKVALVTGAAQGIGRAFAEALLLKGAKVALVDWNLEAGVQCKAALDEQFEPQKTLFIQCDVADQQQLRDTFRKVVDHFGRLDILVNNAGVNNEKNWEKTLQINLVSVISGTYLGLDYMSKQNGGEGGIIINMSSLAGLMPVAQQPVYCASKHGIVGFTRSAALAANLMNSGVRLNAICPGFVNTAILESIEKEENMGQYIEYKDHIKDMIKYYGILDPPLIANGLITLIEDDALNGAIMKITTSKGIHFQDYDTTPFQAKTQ
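NADH formation kinetics: reaction with 30 uM PGE2 and 1 mM NAD+ (final), 20 nM enzyme, Tris-HCl pH 8 with Tween 20, after 15 min compound preincubation at room temperature. Fluorescence change, last versus first of five reads.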
PNC assembly inh: perinucleolar compartment assembly inhibition; 140,000 tested, 3.1% active; PC3M PTB-GFP, PNC prevalence imaging, 16 h; stronger effect = lower value; activity change (PNC), negative = inhibition, % at 10 µM; AID 2417;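 active = readout at or below -70, meaning at least 70% loss of cells showing the perinucleolar compartment, a nuclear body marking cancer cells; inconclusive = readout between -30 and a set limit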;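 also: plate controls were DMSO wells for no effect and camptothecin positive control wells for full effect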
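Compounds are pinned in duplicate onto adhered PC3M cells stably expressing GFP-tagged PTB and incubated 16 h at 37 C. Cells are then fixed, nuclei stained with Hoechst, and PNC-positive cells counted.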
ALDH1A1 inh: inhibitors of human aldehyde dehydrogenase 1A1. P00352. Purified ALDH1A1, NADH fluorescence, propionaldehyde substrate. Potency, µM (series often up to 75.3 µM), without a hit: top-dose activity, negative = inhibition, hits mostly inhibitors. 220,000 tested, 7.3% active;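 also: potency is read from the fitted curve at half-maximal effect; plate controls were no enzyme wells and a reference inhibitor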
* = called active by the depositor; [ ] = another dose, or the depositor's remark. Hits are enriched below; roughly 11% of the tested compounds scored in any of these assays. Unless noted, calls follow the shape of the dose curve; as a rule, active = well fitted inhibition curve with a large enough effect (not every such curve was filed as active); inconclusive = small, poorly fitted or top-dose-only effect, or another doubt; inactive = no such curve, though single readings can be large or run the other way. Unless noted, % is scaled to controls: 0 for no effect and ±100 for the full control effect.

How did O=C(CSCc1c(F)cccc1Cl)Nc1cccnc1 do in these assays?
ALDH1A1 inh: -4%

Results for CC(C)n1nnnc1SCC(=O)N1CCN(C(=O)c2ccco2)CC1 ?
HPGD block: -2%; PNC assembly inh: -30; ALDH1A1 inh: 25µM*

What do the screens show for `COc1ccccc1-c1c(C(F)(F)F)oc2cc(OC(=O)c3cccc([N+](=O)[O-])c3C)ccc2c1=O`?
HPGD block: -16%; PNC assembly inh: 64; ALDH1A1 inh: inconclusive

What do the screens show for `O=C(Cn1cnc2c(nnn2Cc2ccc(Cl)cc2)c1=O)N1CCCc2ccccc21`?
HPGD block: -15%; PNC assembly inh: -16; ALDH1A1 inh: 22µM*

How did Cc1nnsc1C(=O)Nc1cc(Cl)ccc1Cl do in these assays?
HPGD block: -5%; PNC assembly inh: -21; ALDH1A1 inh: 1%

What do the screens show for `Cc1ccc(S(=O)(=O)Cc2ccc(C(=O)N3CCCCCC3)o2)cc1`?
HPGD block: -6%; PNC assembly inh: -8; ALDH1A1 inh: inconclusive

Results for O=C(CN(CC1CCCO1)C(=O)c1nsc(Cl)c1Cl)NC1CCCC1 (configuration not stated) ?
ALDH1A1 inh: 1%

Results for COc1cc(CNC2CCCC2)cc(Br)c1OCC(=O)Nc1ccccc1C ?
ALDH1A1 inh: -1%

What do the screens show for `COCCCN1C(=O)c2ccc(C(=O)NCc3ccco3)cc2C1=O`?
HPGD block: -17%; PNC assembly inh: 8; ALDH1A1 inh: 13µM*

What do the screens show for `O=C(c1ccccc1)c1cc([N+](=O)[O-])ccc1N1CCCC1`?
HPGD block: -4%; PNC assembly inh: inconclusive; ALDH1A1 inh: -9%

Results for O=C(CCC(NC(=O)OCc1ccccc1)C(=O)OCc1ccccc1)NCC(=O)OCc1ccccc1 (configuration not stated) ?
HPGD block: -8%; PNC assembly inh: -3; ALDH1A1 inh: 2%

How did CCOc1ncccc1C(=O)Nc1nnc(C(CC)CC)s1 do in these assays?
ALDH1A1 inh: 4.5µM*

Results for O=C(Cn1cnc2ccccc2c1=O)Nc1ccc(-c2nnc3n2CCCCC3)cc1 ?
HPGD block: 13µM*; PNC assembly inh: 12; ALDH1A1 inh: 14µM*

Results for Cc1ccc(-n2c(N)c(-c3nc4ccccc4n3C)sc2=S)cc1 ?
HPGD block: 6.3µM*; PNC assembly inh: inconclusive; ALDH1A1 inh: 3.5µM*

How did CCOC(=O)/C(=C\c1cn(C)c2ccccc12)[N+](=O)[O-] do in these assays?
HPGD block: 3.5µM*; PNC assembly inh: -20; ALDH1A1 inh: 6.3µM*

Results for Cc1ccccc1OCCCn1c(=O)sc2ccccc21 ?
HPGD block: -25%; PNC assembly inh: 83; ALDH1A1 inh: 11%

What do the screens show for `CC(=O)c1cccc(NC(=O)N2CCCC2C(=O)Nc2cccc(C)c2)c1` (configuration not stated)?
HPGD block: -7%; PNC assembly inh: 13; ALDH1A1 inh: 7%

Results for CC1=NNC(=S)NCCCN2CCN(CCCNC(=S)NN=C(C)C=NNC(=S)NCCCN3CCN(CCCNC(=S)NN=C1)CC3)CC2 ?
HPGD block: -2%; ALDH1A1 inh: -11%[13.5 µM]

What do the screens show for `CN(C1=NS(=O)(=O)c2ccccc21)c1ccc(OC(=O)c2ccncc2)cc1`?
ALDH1A1 inh: -5%

Results for CC(=O)c1noc(C)c1C(=O)Nc1nccs1 ?
HPGD block: 1%; PNC assembly inh: -93*; ALDH1A1 inh: -7%

What do the screens show for `COc1ccc(-c2csc(NC(=S)NC(=O)c3cccs3)n2)cc1Br`?
ALDH1A1 inh: 2%

What do the screens show for `O=C(Cc1ccc(Cl)cc1)c1c[nH]c(C(=O)NCCCN2CCOCC2)c1`?
ALDH1A1 inh: -2%

What do the screens show for `CCNC(=O)C(=O)NCC1OCCCN1S(=O)(=O)c1cccs1` (configuration not stated)?
HPGD block: 2%; PNC assembly inh: -4; ALDH1A1 inh: inconclusive

How did COc1ccc(O[C@H]2C=C[C@@H](c3ccccc3)O[C@@H]2CON=C(C)C)cc1 do in these assays?
ALDH1A1 inh: 3%[13.5 µM]

How did C[C@H](NC(=O)c1nc[nH]c1C(=O)N[C@@H](Cc1ccccc1)C(=O)OCc1ccccc1)c1ccccc1 do in these assays?
ALDH1A1 inh: 5µM*

Results for COc1ccccc1C(O)(C(=O)NN(C)c1ccccc1)c1ccccc1OC ?
HPGD block: -1%; PNC assembly inh: 41; ALDH1A1 inh: 26%

What do the screens show for `CCCS(=O)(=O)c1nc(S(=O)(=O)c2ccc(C)cc2)c(NCCCN2CCOCC2)s1`?
HPGD block: -15%; PNC assembly inh: -18; ALDH1A1 inh: 14µM*

Results for COc1ccc(Cn2nnnc2C(c2ccccc2Cl)N2CCN(C3CCCC3)CC2)cc1 (configuration not stated) ?
PNC assembly inh: 7; ALDH1A1 inh: -9%

What do the screens show for `NS(=O)(=O)c1cc2c(cc1Cl)N[C@@H]([C@@H]1C[C@@H]3C=C[C@H]1C3)NS2(=O)=O`?
HPGD block: -1%; ALDH1A1 inh: 4%

How did CCOC(=O)c1ccc(N=Cc2nc3ccccc3n2C)cc1 do in these assays?
HPGD block: -7%; PNC assembly inh: 10; ALDH1A1 inh: 0%

Results for C=CCC1Cc2c(cccc2[N+](=O)[O-])C(CC=C)N1 (configuration not stated) ?
ALDH1A1 inh: 16µM*

What do the screens show for `Cc1ccc(CSc2nc3ccccc3cc2C=O)cc1`?
HPGD block: 5µM*; PNC assembly inh: -28; ALDH1A1 inh: inconclusive

How did CCOC(=O)c1c(CC(C)C)csc1/N=C/C1C(=O)CCCC1=O do in these assays?
ALDH1A1 inh: 11µM*

How did CCOc1ccccc1NC1=C(Cl)C(=O)N(c2ccc(OC)cc2)C1=O do in these assays?
HPGD block: -18%; PNC assembly inh: 14; ALDH1A1 inh: 8%

How did CC(C)CNS(=O)(=O)c1ccc(CCC(=O)N2CCC(C(N)=O)CC2)cc1 do in these assays?
ALDH1A1 inh: -8%

Results for Cc1cc(N=Cc2c(CO)cnc(C)c2O)c(N=Cc2c(CO)cnc(C)c2O)cc1C.[Zn] ?
HPGD block: -10%; ALDH1A1 inh: -14%[13.5 µM]

What do the screens show for `Brc1cccc(OCCCN2CCCCCC2)c1`?
ALDH1A1 inh: 13µM*

Results for CCc1cccc(NC(=O)CSc2nc3c(c(=O)[nH]2)CCCC3)c1 ?
HPGD block: 10µM*; PNC assembly inh: 4; ALDH1A1 inh: 3%

Results for Cc1ccc(/C=C/C2=NN(Cc3ccccc3)C(=O)CC2)cc1 ?
HPGD block: inconclusive; PNC assembly inh: 23; ALDH1A1 inh: inconclusive

Results for Cc1ccc(C(=O)Oc2ccc3c(c2)ncn3C)cc1 ?
HPGD block: 7.9µM*; PNC assembly inh: -10; ALDH1A1 inh: -13%

How did CCOC(=O)c1nnn(-c2nonc2N)c1CSc1ccccc1 do in these assays?
HPGD block: 2%; PNC assembly inh: 17; ALDH1A1 inh: inconclusive

What do the screens show for `CC1(C)CC[C@]2(C(=O)O)CC[C@]3(C)C(=CCC4[C@@]5(C)CC[C@H](O)C(C)(C)C5[C@H](O)C[C@]43C)C2C1` (some centres not stated)?
HPGD block: -3%; ALDH1A1 inh: 0%

Results for COC(=O)C1=C(N)OC2=C(C(=O)CC(C)(C)C2)C1c1cccs1 (configuration not stated) ?
HPGD block: 22µM*; PNC assembly inh: -12; ALDH1A1 inh: -11%

What do the screens show for `N=C1CCCN1CC(=O)c1ccc(Br)cc1`?
HPGD block: -9%; PNC assembly inh: -11; ALDH1A1 inh: 1%
